The values below come from PubChem BioAssay.

Test [1] is described as follows: antimalarial activity against Dd2 strain (AID 2302;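 active means growth inhibition above 50% at the single 2 µM test dose, taken to imply half-maximal potency below 2 µM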;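 further: 0% = DMSO untreated growth and 100% = chloroquine plus artemisinin killed control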). Particulars: P. falciparum Dd2 in RBCs, LDH growth readout, 72 h; at 2 µM; stronger effect = higher value.
The nature of test [2]: HepG2 cytotoxicity, primary screen, cytotoxicity control for P. falciparum antimalarial project, cell-based, ATP luminescence (AID 2303;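 active means inhibition above 50%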;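 further: 0% = DMSO wells and 100% = digitonin-killed cells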). The following applies: HepG2 viability, 24-48 h, at 10 µM, stronger effect = higher value.
Test [3] has as its target L-lactate dehydrogenase (Plasmodium falciparum (isolate CDC / Honduras)) (UniProt Q27743). As to the kind of experiment: PfLDH activity inhibition – cell lysate, 3D7 strain, counter-screen for P. falciparum growth inhibition project (AID 2304).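 Further: 0% = vehicle and 100% = reference inhibitor.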 The following applies: P. falciparum 3D7 crude extract, LDH APAD/NBT absorbance; at 2 µM; stronger effect = higher value. (In general: A counterscreen serves to expose hits that act by an unwanted route or on another target.)

Test [4] can be described thus: inhibition of 3D7 malaria parasite growth – strain 3D7 (AID 2306).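 Further: 0% = DMSO wells and 100% = chloroquine plus artemisinin control wells.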 Particulars: P. falciparum 3D7 erythrocytic growth, LDH absorbance, 72 h; at 2 µM; stronger effect = higher value.
For test [5], the target named is Calcium-dependent protein kinase 1 (Plasmodium falciparum (isolate 3D7)) (UniProt P62344). Put plainly: PfCDPK1 kinase inhibitors, biochemical, TCAMS library (AID 1159585; cut-off not given, nearly all actives have IC50 up to about 0.98 µM;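 further: inhibitors leave more ATP so luminescence rises with inhibition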). Particulars: recombinant PfCDPK1, Kinase-Glo ATP depletion luminescence.
For test [6], the target named is Plasmodium falciparum protein kinase 6 (PK6, PF3D7_1337100) (UniProt Q8IDW1). As to the kind of experiment: PfPK6 kinase inhibitors, biochemical, TCAMS library (AID 1159586). Particulars: recombinant PfPK6, Kinase-Glo ATP depletion luminescence. In general terms: Kinase-Glo measures the ATP left after a reaction by luminescence.
Test [7] addresses Protein kinase 7 (PK7), Plasmodium falciparum 3D7 (PF3D7_0213400) (UniProt Q7YTF7). As to the kind of experiment: inhibition of Plasmodium PK7 catalytic activity – biochemical, TCAMS antimalarial set, Kinase-Glo luminescence (AID 1159587). The following applies: recombinant PfPK7, Kinase-Glo ATP depletion luminescence.
Test [8] has as its target Calcium-dependent protein kinase 4 (Plasmodium falciparum (isolate 3D7)) (UniProt Q8IBS5). Put plainly: PfCDPK4 kinase inhibitors, biochemical, TCAMS library (AID 1159588; cut-off not given, nearly all actives have IC50 up to about 0.91 µM). Particulars: recombinant PfCDPK4, Kinase-Glo ATP depletion luminescence.

Unmarked numbers belong to inactive results. For some assays here: Results with a measured potency or affinity are listed apart. The source made the active and inactive calls. Unless noted, how the calls were made is not given here.

Plasmodium falciparum protein kinase 6 (PK6, PF3D7_1337100), sequence (Q8IDW1 1-305): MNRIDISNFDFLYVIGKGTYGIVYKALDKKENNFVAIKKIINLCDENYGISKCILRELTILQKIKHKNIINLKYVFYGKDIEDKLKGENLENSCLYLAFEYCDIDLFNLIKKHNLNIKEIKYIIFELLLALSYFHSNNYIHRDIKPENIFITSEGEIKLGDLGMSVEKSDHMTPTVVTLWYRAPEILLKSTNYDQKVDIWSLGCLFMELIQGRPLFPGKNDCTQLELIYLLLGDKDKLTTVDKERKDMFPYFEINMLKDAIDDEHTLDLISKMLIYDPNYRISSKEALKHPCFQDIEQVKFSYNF
Calcium-dependent protein kinase 4 (Plasmodium falciparum (isolate 3D7)), sequence (Q8IBS5 whole entry, looked up): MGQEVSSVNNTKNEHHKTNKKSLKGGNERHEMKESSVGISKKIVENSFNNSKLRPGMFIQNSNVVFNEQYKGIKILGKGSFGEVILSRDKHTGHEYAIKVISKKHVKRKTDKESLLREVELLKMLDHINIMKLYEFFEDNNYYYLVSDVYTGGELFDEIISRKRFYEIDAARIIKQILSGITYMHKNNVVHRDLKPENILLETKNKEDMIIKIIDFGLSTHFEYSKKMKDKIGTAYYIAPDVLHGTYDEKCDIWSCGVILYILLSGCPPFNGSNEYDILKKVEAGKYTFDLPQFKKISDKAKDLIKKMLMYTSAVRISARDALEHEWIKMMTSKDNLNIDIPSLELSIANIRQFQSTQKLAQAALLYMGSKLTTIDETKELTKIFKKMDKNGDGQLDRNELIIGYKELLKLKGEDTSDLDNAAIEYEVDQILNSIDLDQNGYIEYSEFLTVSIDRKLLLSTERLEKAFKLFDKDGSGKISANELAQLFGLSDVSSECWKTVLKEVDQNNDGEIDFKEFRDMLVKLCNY
L-lactate dehydrogenase (Plasmodium falciparum (isolate CDC / Honduras)), sequence (Q27743 whole entry, looked up): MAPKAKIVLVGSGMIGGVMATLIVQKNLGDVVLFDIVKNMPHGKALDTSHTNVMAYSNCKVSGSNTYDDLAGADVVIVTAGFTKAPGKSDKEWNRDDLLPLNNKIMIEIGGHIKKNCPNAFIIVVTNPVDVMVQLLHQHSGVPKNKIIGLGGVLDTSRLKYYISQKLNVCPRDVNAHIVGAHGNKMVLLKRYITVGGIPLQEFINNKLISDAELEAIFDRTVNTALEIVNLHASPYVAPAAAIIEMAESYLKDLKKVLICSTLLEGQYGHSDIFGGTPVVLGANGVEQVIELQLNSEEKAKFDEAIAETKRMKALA
Protein kinase 7 (PK7), Plasmodium falciparum 3D7 (PF3D7_0213400), sequence (Q7YTF7 1-343): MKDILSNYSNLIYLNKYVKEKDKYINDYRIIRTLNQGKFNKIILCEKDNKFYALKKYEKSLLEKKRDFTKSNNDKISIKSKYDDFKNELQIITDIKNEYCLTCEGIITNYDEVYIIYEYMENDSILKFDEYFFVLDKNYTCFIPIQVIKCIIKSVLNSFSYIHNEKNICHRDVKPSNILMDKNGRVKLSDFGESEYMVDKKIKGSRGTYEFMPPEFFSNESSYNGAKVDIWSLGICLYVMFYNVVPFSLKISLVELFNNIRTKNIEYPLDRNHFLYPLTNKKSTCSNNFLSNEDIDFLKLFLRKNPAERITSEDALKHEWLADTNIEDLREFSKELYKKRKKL
Calcium-dependent protein kinase 1 (Plasmodium falciparum (isolate 3D7)), sequence (P62344 whole entry, looked up): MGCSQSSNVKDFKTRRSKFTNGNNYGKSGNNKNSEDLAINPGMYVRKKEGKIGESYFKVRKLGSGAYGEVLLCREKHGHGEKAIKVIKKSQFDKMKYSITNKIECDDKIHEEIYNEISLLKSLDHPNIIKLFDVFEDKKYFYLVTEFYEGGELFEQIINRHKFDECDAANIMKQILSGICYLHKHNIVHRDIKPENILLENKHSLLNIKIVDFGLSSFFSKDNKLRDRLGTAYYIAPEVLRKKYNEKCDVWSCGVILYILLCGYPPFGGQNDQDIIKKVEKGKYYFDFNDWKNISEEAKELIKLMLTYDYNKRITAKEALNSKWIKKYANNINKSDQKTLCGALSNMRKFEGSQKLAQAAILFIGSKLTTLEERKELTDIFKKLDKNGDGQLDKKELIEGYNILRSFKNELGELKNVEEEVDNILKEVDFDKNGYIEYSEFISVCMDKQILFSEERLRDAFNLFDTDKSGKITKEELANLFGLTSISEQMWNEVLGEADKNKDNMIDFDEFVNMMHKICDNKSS

In general, inhibition refers to the relative decrease from the control value, in per cent. On to `CCCN1CCc2c(sc3nc(SCC(=O)Nc4ccc(C)cc4)n(-c4ccc(C)cc4)c(=O)c23)C1`, for which the growth inhibition in test [1] was 71% (active); in test [4], 92% (active). For the same molecule, the inhibition in test [2] is 0%; in test [3], -5%. Moreover, the outcome in test [5], in test [6], in test [7] and in test [8] was inactive.
Turning to `COC(=O)c1cccc(NC(=O)NC2CCN(c3ccnc(Nc4ccc(F)cc4)n3)C2)c1` (configuration not stated), the growth inhibition in test [1] is 83% (active); in test [4], 100% (active). The inhibition in test [2] was 5%; in test [3], 3%. Also, the result in test [5], in test [6], in test [7] and in test [8] was inactive.
Consider `COc1cccc(CNC[C@@H](O)[C@H](Cc2ccccc2)NC(=O)c2cc(OC(C)C)cc(N3CCCCS3(=O)=O)c2)c1`, for which the results for the growth inhibition in test [1] and in test [4] were 49% and 95% (active), respectively. Moreover, the figures for the inhibition in test [2] and in test [3] were 8% and 5%, respectively. In addition, the result in test [5], in test [6], in test [7] and in test [8] was inactive.
`COc1ccc(CNCCCCCCCNCc2ccc(Cl)c(Cl)c2)cc1Cl`: the growth inhibition is 18% in test [1] and 90% (active) in test [4]. Further, the inhibition was 27% in test [2] and 4% in test [3]. Also, the outcome in test [5], in test [6], in test [7] and in test [8] was inactive.
As to `CC(C)(C)CC(C)(C)c1ccc(O)c(C(=O)Nc2ccc([N+](=O)[O-])cc2)c1`, the growth inhibition in test [1] is 99% (active); in test [4], 97% (active). Moreover, the results for the inhibition in test [2] and in test [3] were 80% (active) and 5%, respectively. For the same molecule, the outcome in test [5], in test [6], in test [7] and in test [8] was inactive.
As to `O=C(NCCCCCN1CCC(c2c[nH]c3ccccc23)CC1)Nc1cccc(Br)c1`, the growth inhibition in test [1] is -3%; in test [4] it was 84% (active). Moreover, the inhibition is 39% in test [2] and 3% in test [3]. Besides, the outcome in test [5], in test [6], in test [7] and in test [8] was inactive.
With `CCCc1nc2c(N3CCCN(C(=O)NC4CCCCC4)CC3)cccc2n1Cc1ccccn1`, the growth inhibition is 10% in test [1] and 89% (active) in test [4]. Besides, the values for the inhibition in test [2] and in test [3] were 10% and 5%, respectively. Moreover, the result in test [5], in test [6], in test [7] and in test [8] was inactive.
Regarding `O=C(NC1CCCCN(Cc2ccccc2O)C1)c1cccc(C(F)(F)F)c1` (configuration not stated), the growth inhibition is 64% (active) in test [1] and 93% (active) in test [4]. Moreover, the inhibition in test [2] was -4%; in test [3], -6%. The result in test [5], in test [6], in test [7] and in test [8] was inactive.
For `CN1CCN(c2ccnc3cc4c(cc23)N(C(=O)Nc2ccc(-c3ccncc3)c3ccccc23)CC4)CC1`, the growth inhibition was 97% (active) in test [1] and 101% (active) in test [4]. Also, the values for the inhibition in test [2] and in test [3] were 10% and -2%, respectively. Moreover, the result in test [5], in test [6], in test [7] and in test [8] was inactive.
For the molecule `Cc1cc(I)ccc1Nc1nc2nonc2nc1Nc1ccc(I)cc1C`, the growth inhibition is 96% (active) in test [1] and 100% (active) in test [4]. The values for the inhibition in test [2] and in test [3] were 78% (active) and -2%, respectively. In addition, the result in test [5], in test [6], in test [7] and in test [8] was inactive.
On to `CN1CCN(c2ccc(Nc3c(C(N)=O)cnc4cc(-c5ccoc5)ccc34)cc2)CC1`, for which the results for the growth inhibition in test [1] and in test [4] were 99% (active) and 101% (active), respectively. The inhibition in test [2] is 14%; in test [3], -3%. The outcome in test [5], in test [6], in test [7] and in test [8] was inactive.
Consider `Cc1ccc(-c2csc(C)n2)c(C)c1`, for which the growth inhibition is -3% in test [1] and 98% (active) in test [4]. Moreover, the inhibition in test [2] is 12%; in test [3] it was 3%. In addition, the result in test [5], in test [6], in test [7] and in test [8] was inactive.
On to `Cc1cc2nc(-c3cc(-c4cccc(NS(C)(=O)=O)c4)cnc3N)[nH]c2cc1C`, for which the growth inhibition in test [1] is 32%; in test [4], 102% (active). The results for the inhibition in test [2] and in test [3] were 43% and -2%, respectively. For the same molecule, the outcome in test [5], in test [6], in test [7] and in test [8] was inactive.
As for `CCCCCn1c(Sc2ccc(C#N)c([N+](=O)[O-])c2)nnc1-c1cccs1`, the values for the growth inhibition in test [1] and in test [4] were 38% and 91% (active), respectively. Further, the inhibition in test [2] is 19%; in test [3], -1%. Besides, the result in test [5], in test [6], in test [7] and in test [8] was inactive.
For the molecule `N#Cc1ccc2c(c1)CCN(CCC1CCC(NC(=O)/C=C/c3nc4ccccc4s3)CC1)CC2` (configuration not stated), the growth inhibition in test [1] was -2%; in test [4], 90% (active). Also, the values for the inhibition in test [2] and in test [3] were 6% and -4%, respectively. Further, the result in test [5], in test [6], in test [7] and in test [8] was inactive.
As to `Cc1cnc2ccc(NS(=O)(=O)c3ccc4c(Cl)cccc4c3)cc2c1N1CCNCC1`, the growth inhibition in test [1] is 3%; in test [4], 101% (active). In addition, the inhibition is 24% in test [2] and 1% in test [3]. Also, the outcome in test [5], in test [6], in test [7] and in test [8] was inactive.
As to `Cc1ccc(C(=O)Nc2ccc(F)c(F)c2F)cc1S(=O)(=O)N1CCCCC1`, the growth inhibition in test [1] is 69% (active); in test [4], 92% (active). Also, the inhibition in test [2] was 3%; in test [3] it was -8%. Also, the outcome in test [5], in test [6], in test [7] and in test [8] was inactive.
As for `CCC(CC)(Cc1ccccc1)NC(=O)[C@H](CC(C)C)Nc1ccc(C#N)c2ccccc12`, the growth inhibition in test [1] was 73% (active); in test [4], 90% (active). Also, the inhibition in test [2] is 57% (active); in test [3], -1%. In addition, the outcome in test [5], in test [6], in test [7] and in test [8] was inactive.
Turning to `COc1ccc(N2CCN(CCc3ccc(NC(=O)c4ccc([N+](=O)[O-])cc4)cc3)CC2)c(OC)c1`, the growth inhibition in test [1] is 0%; in test [4] it was 83% (active). In addition, the inhibition in test [2] was 45%; in test [3], 1%. In addition, the result in test [5], in test [6], in test [7] and in test [8] was inactive.
